Here are results for 20 molecules from PubChem BioAssay (NCI).

Assay [1] can be described thus: NCI Yeast Anticancer Drug Screen. Data for the rad50 strain (AID 155).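 Also: 0% = growth of vehicle-only cultures of the same strain.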 As to conditions: S. cerevisiae rad50 strain growth inhibition; at 50.0 µM; active compounds read high. The gist of the method:
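Vehicle-treated cultures provide the reference for the growth inhibition reported for compound-exposed, repair-deficient yeast.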

The nature of assay [2]: NCI Yeast Anticancer Drug Screen. Data for the mec2-1 strain (AID 157). The note with it: S. cerevisiae mec2-1 strain, at 50.0 µM, active compounds read high. The gist of the method:
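mec2-1 yeast strain, carrying an alteration in DNA damage repair or cell cycle control, was exposed to compounds; growth inhibition was measured relative to vehicle-treated controls.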

A short description of assay [3]: NCI Yeast Anticancer Drug Screen. Data for the sgs1 mgt1 strain (AID 161).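 Also: 0% = growth of cultures given vehicle only.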 As to conditions: S. cerevisiae sgs1 mgt1 strain, at 50.0 µM, active compounds read high. The gist of the method:
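Yeast cells carrying a defined DNA-repair defect were exposed to test compounds. Growth inhibition was measured relative to vehicle-treated controls.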

Assay [4] is described as follows: NCI Yeast Anticancer Drug Screen. Data for the cln2 rad14 strain (AID 165).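 Also: 0% = growth equal to vehicle treated cultures.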 The note with it: S. cerevisiae cln2 rad14 strain, at 50.0 µM, active compounds read high. The gist of the method:
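Yeast carrying cln2 and rad14 alterations (cell cycle control and DNA damage repair) were exposed to compounds. Growth inhibition was measured against vehicle-treated controls.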

The nature of assay [5]: NCI Yeast Anticancer Drug Screen. Data for the bub3 strain (AID 167). The note with it: S. cerevisiae bub3 mutant strain, at 50.0 µM, active compounds read high. Put shortly:
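Mutant yeast screening strain plus compound; vehicle-treated cultures serve as the 0% inhibition reference.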

Assay [6] can be described thus: NCI Yeast Anticancer Drug Screen. Data for the mlh1 rad18 strain (AID 175). The note with it: S. cerevisiae mlh1 rad18 strain growth inhibition; at 50.0 µM; active compounds read high. Put shortly: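 Growth inhibition of the yeast strain was measured after compound exposure and expressed relative to vehicle-treated controls. The strain carries defined defects in DNA damage repair.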

SMILES strings stand for the structures. The panel holds about 79,000 compounds, 15% with a hit somewhere; the sample as a whole holds those more often. Values without a mark were called inactive. The source made the active and inactive calls. Rule as the data show it: active = growth inhibition above about 70%; inactive = the rest.

For the molecule `O=C(O)/C=C/C(=O)Nc1ccc2c(c1)C(O)c1ccccc1-2` (stereo not given), the growth inhibition in assay [1] was -56.4%; in assay [2], -12.9%; in assay [3], -1.9%; in assay [4], -45.7%; in assay [5], -7.2%; in assay [6], -4.55%.
Take `S=C1SCN(C(c2ccccc2)c2ccccc2)CN1C(c1ccccc1)c1ccccc1`: the growth inhibition in assay [1] is 12.2%; in assay [2], 22.2%; in assay [3], 9.4%; in assay [4], -20.1%; in assay [5], -4.75%; in assay [6], 28.2%.
For the molecule `c1ccc(Nc2nnc(Nc3ccccc3)s2)cc1`, the growth inhibition was -6.15% in assay [1]; 21.6% in assay [2]; 53% in assay [3]; -21.2% in assay [4]; 3.9% in assay [5]; -21.1% in assay [6].
Consider `COC(=O)COc1cc2c(cc1C(C)c1ccc(O)cc1)OCO2` (stereo not given), for which the growth inhibition in assay [1] is 98.8% (active); in assay [2], 98.5% (active); in assay [3], 99% (active); in assay [4], 99.1% (active); in assay [5], 99.2% (active); in assay [6], 98.7% (active).
Regarding `O[C@@H]1C=C(c2ccccc2)[C@H](c2ccccc2)C1`, the growth inhibition in assay [1] was -3%; in assay [2] it was 9.6%; in assay [3], 9.65%; in assay [4], -7.9%; in assay [5] it was -19.8%; in assay [6] it was -1.15%.
On to `Nc1nc2c(N)cc(C(F)(F)F)cc2nc1-c1ccccc1`, for which the growth inhibition is -38.2% in assay [1]; -17.2% in assay [2]; -1.9% in assay [3]; 7.95% in assay [4]; -6.25% in assay [5]; -12.4% in assay [6].
For the molecule `CC1C(c2ccccc2O)c2cc3c(cc2OC1N1CCCC1)OCO3` (stereo not given), the growth inhibition in assay [1] is 45.9%; in assay [2], 38.8%; in assay [3], 58.5%; in assay [4] it was 59.6%; in assay [5], 47.4%; in assay [6] it was 58.3%.
Turning to `O=C(NCC1CC1)Nc1cccc2ccccc12`, the growth inhibition was -19.1% in assay [1]; -3.4% in assay [2]; -2% in assay [3]; -54.7% in assay [4]; -14% in assay [5]; -5.1% in assay [6].
Regarding `CC(=O)Nc1ccc(/C=C2\CCOC2=O)cc1[N+](=O)[O-]`, the growth inhibition in assay [1] was 6.8%; in assay [2] it was 8.2%; in assay [3], 7.15%; in assay [4], 57.5%; in assay [5] it was 8%; in assay [6] it was 3.6%.
Consider `CC1(C)O[C@@H]2[C@@H](COC(=O)c3ccccc3)C[C@@H](C#N)[C@@H]2O1`, for which the growth inhibition in assay [1] is 4.05%; in assay [2], -0.85%; in assay [3], -25.6%; in assay [4], 24.9%; in assay [5] it was 38.9%; in assay [6] it was -11.2%.
For the molecule `COc1ccc(CC2COC(=O)C2Cc2ccc(OC)c(OC)c2)cc1OC` (stereo not given), the growth inhibition was 6.35% in assay [1]; 5.95% in assay [2]; -17.6% in assay [3]; -11.6% in assay [4]; 8.1% in assay [5]; 12.8% in assay [6].
Turning to `c1ccc(C(CCN2CC3CCC(CC3)C2)c2ccccc2)cc1`, the growth inhibition in assay [1] was 14.6%; in assay [2] it was -21.4%; in assay [3], -17.9%; in assay [4], -22.6%; in assay [5], -21.9%; in assay [6], 22.6%.
`Cc1cc(Cl)cc(CN(C)Cc2c(C)[nH]c(=O)[nH]c2=O)c1O`: the growth inhibition in assay [1] is -31.4%; in assay [2], -17.1%; in assay [3], -17.2%; in assay [4], 2.65%; in assay [5], -0.5%; in assay [6], -8.9%.
For `CC1SC2=NC3=C(c4ccccc4C3=O)C(c3ccccc3Cl)N2C1=O` (stereo not given), the growth inhibition in assay [1] was 15.8%; in assay [2], 8.75%; in assay [3], 8.55%; in assay [4], 4.95%; in assay [5] it was 17.9%; in assay [6] it was 23.3%.
On to `Cn1c(=O)c2c(ncn2CC(=O)O)n(C)c1=O`, for which the growth inhibition in assay [1] is -3.9%; in assay [2], -28.1%; in assay [3] it was -8.5%; in assay [4], 6.7%; in assay [5], -13.8%; in assay [6] it was 19.9%.
Take `Cc1cc2c(nn1)CCc1c-2no[n+]1[O-]`: the growth inhibition in assay [1] is 3.15%; in assay [2] it was -32.1%; in assay [3], -10.4%; in assay [4], 22.5%; in assay [5], 3.45%; in assay [6], -2.8%.
As for `CCN(CC)CCNC1=CC(=S)NC(C)(C)C1`, the growth inhibition is -13.7% in assay [1]; 10.6% in assay [2]; -2.6% in assay [3]; -4.2% in assay [4]; -1.9% in assay [5]; -6.05% in assay [6].
Take `CC(C)CCCC(C)C1CCC2C3C=C(C(=O)O)C(C)(CCC(=O)O)C3CCC12C` (stereo not given): the growth inhibition in assay [1] was 45%; in assay [2], 32%; in assay [3] it was 42%; in assay [4], 7.7%; in assay [5], -2.15%; in assay [6], 44.1%.
For `COc1ccc2c(c1)N1CCc3cc(OC)c(OC)cc3C1C2` (stereo not given), the growth inhibition is 15.8% in assay [1]; -5.15% in assay [2]; 25.2% in assay [3]; 9.5% in assay [4]; 25% in assay [5]; 34.4% in assay [6].
As to `C(/C=C\c1ccccc1)=Nc1ccccc1`, the growth inhibition in assay [1] was 8%; in assay [2], -11.8%; in assay [3], -4.55%; in assay [4], 9.35%; in assay [5], 0.2%; in assay [6], 17.1%.
